1 sequence from PMC7862700, “An all-to-all approach to the identification of sequence-specific readers for epigenetic DNA modifications on cytosine” can be followed below.

What all share (assay): DAPPL (digital affinity profiling via proximity ligation, sequencing); 10 mM Tris-HCl pH 7.5, 50 mM NaCl, 1 mM DTT, 4% glycerol, room temperature, 30 min; GST-TFs on glutathione beads, 16-mer random dsDNA library, 0.1% formaldehyde crosslink after washing; high values mean tight binding
Assay [1] deals with T1, FEV (Homo sapiens, UniProt Q99581 1-238).
T1 sequence: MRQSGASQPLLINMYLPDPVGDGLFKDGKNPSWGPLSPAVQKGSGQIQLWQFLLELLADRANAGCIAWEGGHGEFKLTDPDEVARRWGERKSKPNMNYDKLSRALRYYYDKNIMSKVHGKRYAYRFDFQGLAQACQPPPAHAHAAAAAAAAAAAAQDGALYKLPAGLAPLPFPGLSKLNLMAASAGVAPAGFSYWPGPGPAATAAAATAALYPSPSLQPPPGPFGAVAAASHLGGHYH
The settings on record: protein: recombinant; tags: N-terminal GST; dsDNA, one strand shown. In a few lines: (§1)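 Pools of DNA-barcoded human transcription factors, expressed in yeast as GST fusions on glutathione beads and combined with a tag-only sample, were incubated with 200 nmole of a 16-mer random double-stranded DNA library. Incubation took 30 min at room temperature in Tris/NaCl/DTT/glycerol buffer and was followed by washing, 0.1% formaldehyde crosslinking, proximity ligation (BsaI/T4 ligase, 1 h, 37 °C), PCR amplification and sequencing on an Illumina NextSeq500. Binding signal is the ratio of a hexamer's read frequency for a factor to its frequency for the tag-only sample.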

Assay [2] addresses ETV5 (Homo sapiens, UniProt P41161 1-510). The settings on record: protein: recombinant; tags: N-terminal GST; dsDNA, one strand shown. In a few lines:
as §1

Assay [3] concerns the target HSF1 (Homo sapiens, UniProt Q00613 1-529). The settings on record: protein: recombinant; tags: N-terminal GST; chain copies: 3; dsDNA, one strand shown. In a few lines:
as §1

In assay [4] the target is T2, SPIC (Homo sapiens, UniProt Q8N5J4 1-248).
T2 sequence: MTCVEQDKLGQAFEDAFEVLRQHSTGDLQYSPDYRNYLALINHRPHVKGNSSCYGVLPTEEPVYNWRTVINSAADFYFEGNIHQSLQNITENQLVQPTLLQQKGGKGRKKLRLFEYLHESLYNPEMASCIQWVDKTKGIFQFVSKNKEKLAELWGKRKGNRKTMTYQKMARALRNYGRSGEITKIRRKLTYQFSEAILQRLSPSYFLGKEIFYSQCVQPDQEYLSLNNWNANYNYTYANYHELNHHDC
The following applies: protein: recombinant; tags: N-terminal GST; dsDNA, one strand shown. The method, boiled down:
as §1

The target in assay [5] is ELF4 (Homo sapiens, UniProt Q99607 1-663). The following applies: protein: recombinant; tags: N-terminal GST; dsDNA, one strand shown. In a few lines: as §1
In assay [6] the target is T3, ELK4 (Homo sapiens, UniProt P28324-2 1-405).
T3 sequence: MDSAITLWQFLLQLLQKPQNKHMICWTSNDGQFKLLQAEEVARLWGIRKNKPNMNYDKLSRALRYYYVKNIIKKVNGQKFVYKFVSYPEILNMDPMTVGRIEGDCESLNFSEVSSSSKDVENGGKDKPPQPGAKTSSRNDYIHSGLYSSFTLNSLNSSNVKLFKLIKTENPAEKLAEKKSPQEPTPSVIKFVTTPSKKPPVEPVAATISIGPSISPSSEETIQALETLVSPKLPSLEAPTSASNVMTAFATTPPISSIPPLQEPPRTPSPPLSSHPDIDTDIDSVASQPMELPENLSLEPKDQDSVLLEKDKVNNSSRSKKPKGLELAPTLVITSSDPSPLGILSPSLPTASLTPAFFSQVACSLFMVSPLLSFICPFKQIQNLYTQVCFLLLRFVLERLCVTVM
The following applies: protein: recombinant; tags: N-terminal GST; dsDNA, one strand shown. In a few lines:
as §1

For assay [7], the target named is T4, ETV2 (Homo sapiens, UniProt O00321 1-342).
T4 sequence: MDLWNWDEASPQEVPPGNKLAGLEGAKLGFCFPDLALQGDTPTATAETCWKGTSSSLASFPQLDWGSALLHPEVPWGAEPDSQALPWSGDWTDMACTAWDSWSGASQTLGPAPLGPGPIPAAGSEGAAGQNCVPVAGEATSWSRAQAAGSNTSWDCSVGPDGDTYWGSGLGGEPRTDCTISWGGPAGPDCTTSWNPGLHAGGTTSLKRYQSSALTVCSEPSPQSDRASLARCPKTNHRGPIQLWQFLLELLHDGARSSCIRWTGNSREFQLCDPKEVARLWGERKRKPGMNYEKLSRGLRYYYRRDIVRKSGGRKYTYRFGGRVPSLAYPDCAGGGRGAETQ
The following applies: protein: recombinant; tags: N-terminal GST; dsDNA, one strand shown. The method, boiled down:
as §1

Assay [8] deals with T5, ELF3 (Homo sapiens, UniProt P78545 1-371).
T5 sequence: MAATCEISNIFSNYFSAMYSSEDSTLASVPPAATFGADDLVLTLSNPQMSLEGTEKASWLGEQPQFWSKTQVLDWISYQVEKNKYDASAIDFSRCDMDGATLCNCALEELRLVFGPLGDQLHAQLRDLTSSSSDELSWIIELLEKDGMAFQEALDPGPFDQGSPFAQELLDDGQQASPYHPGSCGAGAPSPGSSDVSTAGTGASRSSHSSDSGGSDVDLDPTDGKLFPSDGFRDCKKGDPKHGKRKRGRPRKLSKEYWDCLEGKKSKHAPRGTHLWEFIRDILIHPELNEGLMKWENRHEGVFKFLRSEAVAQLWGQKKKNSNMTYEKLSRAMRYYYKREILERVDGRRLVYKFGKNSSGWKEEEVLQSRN
The following applies: protein: recombinant; tags: N-terminal GST; dsDNA, one strand shown. The method, boiled down:
as §1

The target in assay [9] is CRX (Homo sapiens, UniProt O43186 1-299). The settings on record: protein: recombinant; tags: N-terminal GST; dsDNA, one strand shown. In a few lines:
as §1

The target in assay [10] is ETV1 (Homo sapiens, UniProt P50549 1-477). The settings on record: protein: recombinant; tags: N-terminal GST; dsDNA, one strand shown. In a few lines: as §1
In assay [11] the target is T6, ERF (Homo sapiens, UniProt P50548 1-548).
T6 sequence: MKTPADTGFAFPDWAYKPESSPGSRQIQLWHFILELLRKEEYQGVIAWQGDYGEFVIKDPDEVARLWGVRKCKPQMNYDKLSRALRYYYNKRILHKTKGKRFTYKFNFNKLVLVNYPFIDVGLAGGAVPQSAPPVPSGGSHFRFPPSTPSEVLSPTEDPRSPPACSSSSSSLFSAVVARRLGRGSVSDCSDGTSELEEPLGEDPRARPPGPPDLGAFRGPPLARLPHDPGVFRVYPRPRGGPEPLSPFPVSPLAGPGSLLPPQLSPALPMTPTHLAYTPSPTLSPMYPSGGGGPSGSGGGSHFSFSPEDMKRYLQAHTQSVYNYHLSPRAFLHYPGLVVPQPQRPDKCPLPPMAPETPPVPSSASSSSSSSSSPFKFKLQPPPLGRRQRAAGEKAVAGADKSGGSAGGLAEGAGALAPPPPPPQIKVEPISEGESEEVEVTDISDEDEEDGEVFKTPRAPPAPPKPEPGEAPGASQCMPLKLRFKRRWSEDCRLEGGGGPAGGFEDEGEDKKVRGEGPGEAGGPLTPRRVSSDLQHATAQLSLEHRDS
The settings on record: protein: recombinant; tags: N-terminal GST; dsDNA, one strand shown. The method, boiled down: as §1

Assay [12] deals with T7, ETV3L (Homo sapiens, UniProt Q6ZN32 1-361).
T7 sequence: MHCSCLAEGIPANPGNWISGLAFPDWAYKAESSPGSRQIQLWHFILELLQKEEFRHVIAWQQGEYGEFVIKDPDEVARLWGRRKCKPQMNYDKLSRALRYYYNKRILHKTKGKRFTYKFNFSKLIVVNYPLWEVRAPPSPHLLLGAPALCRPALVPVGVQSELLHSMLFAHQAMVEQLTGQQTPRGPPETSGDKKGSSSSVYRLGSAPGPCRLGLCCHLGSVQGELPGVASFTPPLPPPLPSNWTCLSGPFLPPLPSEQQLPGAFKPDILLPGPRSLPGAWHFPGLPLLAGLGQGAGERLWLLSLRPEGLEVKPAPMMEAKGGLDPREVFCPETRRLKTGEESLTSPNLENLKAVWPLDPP
The settings on record: protein: recombinant; tags: N-terminal GST; dsDNA, one strand shown. In a few lines:
as §1

The target of assay [13] is T8, ETS2 (Homo sapiens, UniProt P15036 1-469).
T8 sequence: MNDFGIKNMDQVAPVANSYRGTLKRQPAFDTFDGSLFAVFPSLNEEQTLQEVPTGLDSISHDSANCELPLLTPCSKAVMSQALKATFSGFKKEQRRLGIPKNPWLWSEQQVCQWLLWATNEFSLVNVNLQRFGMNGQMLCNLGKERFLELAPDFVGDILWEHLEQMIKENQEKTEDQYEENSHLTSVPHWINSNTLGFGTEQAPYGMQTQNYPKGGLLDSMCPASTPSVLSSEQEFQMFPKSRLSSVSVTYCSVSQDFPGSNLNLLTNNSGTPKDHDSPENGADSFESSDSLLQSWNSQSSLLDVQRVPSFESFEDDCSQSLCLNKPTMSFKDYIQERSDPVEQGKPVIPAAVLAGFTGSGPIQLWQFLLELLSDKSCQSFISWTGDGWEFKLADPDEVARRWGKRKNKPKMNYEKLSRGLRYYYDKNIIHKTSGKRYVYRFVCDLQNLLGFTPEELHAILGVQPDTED
The settings on record: protein: recombinant; tags: N-terminal GST; dsDNA, one strand shown. In a few lines:
as §1

Assay [14] concerns the target T9, SPDEF (Homo sapiens, UniProt O95238 1-335).
T9 sequence: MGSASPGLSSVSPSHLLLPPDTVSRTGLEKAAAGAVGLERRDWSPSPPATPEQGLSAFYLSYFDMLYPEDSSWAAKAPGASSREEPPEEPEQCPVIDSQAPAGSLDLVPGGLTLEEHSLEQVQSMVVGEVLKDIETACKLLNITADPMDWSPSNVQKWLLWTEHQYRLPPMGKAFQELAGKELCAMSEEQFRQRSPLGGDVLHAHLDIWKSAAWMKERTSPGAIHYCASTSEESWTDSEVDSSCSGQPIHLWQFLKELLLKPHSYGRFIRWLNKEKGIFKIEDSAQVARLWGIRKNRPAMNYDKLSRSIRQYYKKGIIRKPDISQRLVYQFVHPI
The settings on record: protein: recombinant; tags: N-terminal GST; dsDNA, one strand shown. In a few lines: as §1

Assay [15] concerns the target T10, ETV7 (Homo sapiens, UniProt Q9Y603 1-341).
T10 sequence: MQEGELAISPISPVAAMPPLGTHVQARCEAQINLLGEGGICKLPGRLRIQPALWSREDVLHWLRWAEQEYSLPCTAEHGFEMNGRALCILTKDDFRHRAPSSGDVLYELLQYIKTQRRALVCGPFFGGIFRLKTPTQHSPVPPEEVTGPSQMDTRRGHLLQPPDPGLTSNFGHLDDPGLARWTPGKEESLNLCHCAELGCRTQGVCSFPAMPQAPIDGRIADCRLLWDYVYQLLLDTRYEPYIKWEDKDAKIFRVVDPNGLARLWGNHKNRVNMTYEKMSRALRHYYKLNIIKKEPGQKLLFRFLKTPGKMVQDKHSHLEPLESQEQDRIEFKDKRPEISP
The following applies: protein: recombinant; tags: N-terminal GST; dsDNA, one strand shown. In a few lines: as §1

Assay [16] deals with T11, ELF5 (Homo sapiens, UniProt Q9UKW6-2 1-255).
T11 sequence: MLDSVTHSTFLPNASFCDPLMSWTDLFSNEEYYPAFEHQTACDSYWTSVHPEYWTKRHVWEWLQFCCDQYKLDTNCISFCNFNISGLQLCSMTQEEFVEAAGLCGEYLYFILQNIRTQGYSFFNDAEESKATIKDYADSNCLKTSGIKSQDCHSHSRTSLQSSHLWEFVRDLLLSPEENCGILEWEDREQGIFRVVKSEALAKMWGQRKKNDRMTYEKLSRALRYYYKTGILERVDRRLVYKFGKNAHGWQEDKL
The settings on record: protein: recombinant; tags: N-terminal GST; dsDNA, one strand shown. In a few lines:
as §1

Assay [17] concerns the target T12, ETV3 (Homo sapiens, UniProt P41162-2 1-143).
T12 sequence: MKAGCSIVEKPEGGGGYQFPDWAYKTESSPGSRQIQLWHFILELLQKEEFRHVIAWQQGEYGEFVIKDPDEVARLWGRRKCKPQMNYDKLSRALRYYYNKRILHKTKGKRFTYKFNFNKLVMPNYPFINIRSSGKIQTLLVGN
The settings on record: protein: recombinant; tags: N-terminal GST; dsDNA, one strand shown. The method, boiled down:
as §1

For assay [18], the target named is ETV6 (Homo sapiens, UniProt P41212 1-452). The settings on record: protein: recombinant; tags: N-terminal GST; dsDNA, one strand shown. In a few lines: as §1
ETV6, sequence (P41212 whole entry): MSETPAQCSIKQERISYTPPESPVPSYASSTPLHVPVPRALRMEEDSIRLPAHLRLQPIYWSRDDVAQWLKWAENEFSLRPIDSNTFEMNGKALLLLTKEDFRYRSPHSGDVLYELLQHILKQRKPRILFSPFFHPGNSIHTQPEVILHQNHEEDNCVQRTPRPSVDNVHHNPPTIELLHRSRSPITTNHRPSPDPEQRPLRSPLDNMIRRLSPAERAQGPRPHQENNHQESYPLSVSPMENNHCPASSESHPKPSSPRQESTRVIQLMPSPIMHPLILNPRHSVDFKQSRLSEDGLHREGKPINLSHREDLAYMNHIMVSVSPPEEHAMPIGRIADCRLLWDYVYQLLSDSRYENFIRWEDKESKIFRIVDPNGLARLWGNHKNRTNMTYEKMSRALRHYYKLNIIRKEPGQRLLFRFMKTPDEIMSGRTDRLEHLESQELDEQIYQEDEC

ETV1, sequence (P50549 whole entry): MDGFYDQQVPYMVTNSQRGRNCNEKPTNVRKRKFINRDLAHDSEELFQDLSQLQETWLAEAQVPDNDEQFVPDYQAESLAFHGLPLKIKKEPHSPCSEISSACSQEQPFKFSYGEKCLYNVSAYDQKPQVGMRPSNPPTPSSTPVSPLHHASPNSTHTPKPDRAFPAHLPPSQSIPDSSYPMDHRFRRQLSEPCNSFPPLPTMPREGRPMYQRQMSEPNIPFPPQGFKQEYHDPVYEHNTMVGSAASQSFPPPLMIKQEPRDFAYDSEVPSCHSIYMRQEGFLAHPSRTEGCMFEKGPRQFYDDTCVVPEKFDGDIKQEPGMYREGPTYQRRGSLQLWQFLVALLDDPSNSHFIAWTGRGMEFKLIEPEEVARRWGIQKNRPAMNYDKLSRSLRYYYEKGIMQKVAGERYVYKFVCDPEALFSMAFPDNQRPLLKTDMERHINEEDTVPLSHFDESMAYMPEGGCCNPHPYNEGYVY
CRX, sequence (O43186 whole entry): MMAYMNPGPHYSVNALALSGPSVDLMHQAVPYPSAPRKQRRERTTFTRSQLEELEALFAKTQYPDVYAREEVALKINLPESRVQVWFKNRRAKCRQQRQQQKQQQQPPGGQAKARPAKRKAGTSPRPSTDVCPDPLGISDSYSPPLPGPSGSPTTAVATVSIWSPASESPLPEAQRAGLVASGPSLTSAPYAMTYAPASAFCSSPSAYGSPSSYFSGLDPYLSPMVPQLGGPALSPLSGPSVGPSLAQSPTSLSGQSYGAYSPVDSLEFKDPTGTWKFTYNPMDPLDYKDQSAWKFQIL
ELF4, sequence (Q99607 whole entry): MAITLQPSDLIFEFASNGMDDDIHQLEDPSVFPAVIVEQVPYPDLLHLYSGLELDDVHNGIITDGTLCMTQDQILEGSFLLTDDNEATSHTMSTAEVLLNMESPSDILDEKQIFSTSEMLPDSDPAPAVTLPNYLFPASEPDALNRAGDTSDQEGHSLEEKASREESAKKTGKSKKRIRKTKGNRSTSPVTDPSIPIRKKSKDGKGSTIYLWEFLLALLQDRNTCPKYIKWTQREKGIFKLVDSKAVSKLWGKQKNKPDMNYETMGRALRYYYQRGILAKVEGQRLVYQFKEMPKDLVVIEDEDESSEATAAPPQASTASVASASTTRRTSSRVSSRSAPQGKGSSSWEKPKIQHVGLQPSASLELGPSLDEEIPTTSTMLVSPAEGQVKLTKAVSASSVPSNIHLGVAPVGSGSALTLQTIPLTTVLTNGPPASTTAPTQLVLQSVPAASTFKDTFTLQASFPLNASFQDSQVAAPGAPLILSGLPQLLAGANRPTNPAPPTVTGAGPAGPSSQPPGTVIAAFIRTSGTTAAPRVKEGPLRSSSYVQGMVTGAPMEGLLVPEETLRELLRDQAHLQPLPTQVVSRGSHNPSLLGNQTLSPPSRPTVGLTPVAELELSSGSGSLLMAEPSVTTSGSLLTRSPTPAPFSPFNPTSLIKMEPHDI
HSF1, sequence (Q00613 whole entry): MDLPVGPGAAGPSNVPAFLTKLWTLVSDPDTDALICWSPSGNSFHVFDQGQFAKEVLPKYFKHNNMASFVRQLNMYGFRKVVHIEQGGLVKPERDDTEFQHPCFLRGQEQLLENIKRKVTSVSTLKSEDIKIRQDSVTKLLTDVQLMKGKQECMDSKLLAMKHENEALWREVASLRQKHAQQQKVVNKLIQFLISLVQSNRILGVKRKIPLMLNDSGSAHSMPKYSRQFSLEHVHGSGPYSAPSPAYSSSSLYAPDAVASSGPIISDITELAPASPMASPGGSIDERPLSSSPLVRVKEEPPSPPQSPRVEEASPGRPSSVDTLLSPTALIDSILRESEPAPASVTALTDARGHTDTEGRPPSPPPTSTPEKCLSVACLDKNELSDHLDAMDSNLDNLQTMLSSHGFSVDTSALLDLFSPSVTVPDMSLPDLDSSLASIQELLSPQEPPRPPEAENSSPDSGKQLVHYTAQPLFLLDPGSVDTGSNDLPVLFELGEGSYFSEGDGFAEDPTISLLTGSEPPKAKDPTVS
ETV5, sequence (P41161 whole entry): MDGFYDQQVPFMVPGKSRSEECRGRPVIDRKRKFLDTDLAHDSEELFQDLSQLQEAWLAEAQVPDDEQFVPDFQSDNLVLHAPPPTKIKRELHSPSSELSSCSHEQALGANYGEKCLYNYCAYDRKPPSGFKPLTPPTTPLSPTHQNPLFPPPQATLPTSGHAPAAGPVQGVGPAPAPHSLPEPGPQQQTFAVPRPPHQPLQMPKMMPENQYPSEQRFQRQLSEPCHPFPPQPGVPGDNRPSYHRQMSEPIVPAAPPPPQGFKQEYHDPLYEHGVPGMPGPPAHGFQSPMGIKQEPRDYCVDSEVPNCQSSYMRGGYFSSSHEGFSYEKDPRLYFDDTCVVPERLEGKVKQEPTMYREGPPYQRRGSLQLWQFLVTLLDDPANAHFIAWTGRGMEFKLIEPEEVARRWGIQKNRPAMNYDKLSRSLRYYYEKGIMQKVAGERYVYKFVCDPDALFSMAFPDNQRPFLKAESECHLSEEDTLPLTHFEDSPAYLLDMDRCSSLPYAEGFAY

As for ATTATG, the binding signal in assay [1] was 1.13 fold enrichment (6-mer frequency, TF over GST control); in assay [2], 1.26 fold enrichment (6-mer frequency, TF over GST control); in assay [3] it was 1.68 fold enrichment (6-mer frequency, TF over GST control); in assay [4], 1.42 fold enrichment (6-mer frequency, TF over GST control); in assay [5], 1.22 fold enrichment (6-mer frequency, TF over GST control); in [6], 1.11 fold enrichment (6-mer frequency, TF over GST control). Besides, the binding signal was 1.03 fold enrichment (6-mer frequency, TF over GST control) in assay [7]; 1.48 fold enrichment (6-mer frequency, TF over GST control) in assay [8]; 2.58 fold enrichment (6-mer frequency, TF over GST control) in assay [9]; 1.21 fold enrichment (6-mer frequency, TF over GST control) in assay [10]; 1.11 fold enrichment (6-mer frequency, TF over GST control) in assay [11]; 1.27 fold enrichment (6-mer frequency, TF over GST control) in assay [12]. In addition, the binding signal is 1.14 fold enrichment (6-mer frequency, TF over GST control) in [13]; 1.19 fold enrichment (6-mer frequency, TF over GST control) in [14]; 1.32 fold enrichment (6-mer frequency, TF over GST control) in assay [15]; 1.14 fold enrichment (6-mer frequency, TF over GST control) in [16]; 1.2 fold enrichment (6-mer frequency, TF over GST control) in [17]; 1.33 fold enrichment (6-mer frequency, TF over GST control) in assay [18].
